Results taken from PubChem BioAssay (Tox21).
“And” between values parts separate entries of the source, which are not always exact repeats. Identical values can stand only once. Results filed as inconclusive are left out. Entries that show only a call come without a potency. More than one record can exist for a structure, and the calls need not agree. The source made the active and inactive calls. Unless noted, calls come from the whole dose curve.

assay: qHTS assay to identify small molecule agonists of the sonic hedgehog signaling (Shh) pathway - cell viability counter screen (AID 1259366; active = well fitted curve in the direction sought with a large enough effect in the repeat runs; an effect the other way counts as inactive or inconclusive; note: nearly all actives have a fitted effect of over 50% in size; note: potency is the fitted concentration of half-maximal effect); details: NIH/3T3 Gli1-Luc viability, CellTiter-Fluor, 24 h; series mostly up to 92.4 µM; viability change, negative = cytotoxic: at the top concentration
In short: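 After a 4hr attachment at 37C, NIH/3T3 cells bearing an integrated Gli1-driven luciferase reporter were dosed with compounds. Treatment lasted 24hr, with the final hour including CellTiter-Fluor for a fluorescence viability measurement.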

SMILES	Potency
COc1ccccc1O	inactive
COCC(C)N (stereo not given)	inactive
C/C=C/c1ccc(O)c(OC)c1	inactive
COc1cc(C=O)ccc1O	inactive
COc1ccc(C(=O)c2ccccc2)c(O)c1	inactive
C1CNCCN1	inactive
CC(O)COc1ccccc1 (stereo not given)	inactive
NC(N)=NC(N)=NCCc1ccccc1	inactive
CC1=NN(c2ccccc2)C(=O)C1	inactive
O=c1c(-c2ccc(O)cc2)coc2cc(O)cc(O)c12	inactive
NC(=O)N1c2ccccc2C=Cc2ccccc21	inactive
NC(=O)N/N=C/c1ccc([N+](=O)[O-])o1	inactive and 54.5 µM (active)
C[C@]12CC[C@@H]3c4ccc(O)cc4C[C@@H](CCCCCCCCCS(=O)CCCC(F)(F)C(F)(F)F)[C@H]3[C@@H]1CC[C@@H]2O (stereo not given in full)	inactive
CC(=O)c1ccc(S(=O)(=O)NC(=O)NC2CCCCC2)cc1	inactive
CN(C)Cc1cc(CN(C)C)c(O)c(CN(C)C)c1	inactive
Cc1ccc(O)c(-n2nc3ccccc3n2)c1	60.6 µM (active) and inactive
COC(=O)c1ccc(O)cc1	inactive
c1ccc2[nH]c(-c3cscn3)nc2c1	inactive
OCCCc1ccccc1	inactive

assay: qHTS assay to identify small molecule antagonists of the sonic hedgehog signaling (Shh) pathway - cell viability counter screen (AID 1259367; active = well fitted curve in the direction sought with a large enough effect in the repeat runs; an effect the other way counts as inactive or inconclusive; note: nearly all actives have a fitted effect of over 55% in size; note: potency is the fitted concentration of half-maximal effect); details: NIH/3T3 Gli1-Luc viability, CellTiter-Fluor, 24 h; series mostly up to 92.4 µM; viability change, negative = cytotoxic: at the top concentration
In short: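 Viability was read by CellTiter-Fluor fluorescence in the same wells, reagent added 23 hr into compound treatment and incubated 1 hr at 37C. The 3T3 Gli1-Luc reporter cells (2,000/well) received conditioned medium after compound and ran 24 hr.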

SMILES	Potency
CC(=O)Oc1ccccc1C(=O)O	inactive
COc1ccccc1O	inactive
CCCCCCCCCCCCCC(=O)OC(C)C	inactive
COc1cc(C=O)ccc1O	inactive
C1CNCCN1	inactive
COc1ccc(O)cc1	inactive
CC1=NN(c2ccccc2)C(=O)C1	inactive
O=c1c(-c2ccc(O)cc2)coc2cc(O)cc(O)c12	inactive
Cc1cccc(C)c1O	inactive
NC(=O)N/N=C/c1ccc([N+](=O)[O-])o1	inactive and 30.6 µM (active)
CC(=O)c1ccc(S(=O)(=O)NC(=O)NC2CCCCC2)cc1	inactive
CN(C)Cc1cc(CN(C)C)c(O)c(CN(C)C)c1	inactive
c1ccc2[nH]c(-c3cscn3)nc2c1	inactive
O=C1OC(c2ccc(O)cc2)(c2ccc(O)cc2)c2ccccc21	54.1 µM (active) and inactive
OCCCc1ccccc1	inactive
NC(=O)OCC(COC(N)=O)c1ccccc1	inactive

assay: qHTS assay to identify small molecule agonists of the sonic hedgehog signaling (Shh) pathway (AID 1259368); details: NIH/3T3 Gli1-Luc reporter, luciferase, 24 h, stronger effect = higher value; series mostly up to 92.4 µM; activity change: at the top concentration;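 note: NIH/3T3-derived 3T3Gli1-Luc cells carrying a stable Gli1-driven firefly luciferase reporter; nearly all actives have a fitted effect of over 15% in size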
In short: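 Luminescence was read after 30 min at room temperature with luciferase reagent. Before that, 3T3Gli1-Luc cells (NIH/3T3 clone, stable Gli1-Luc reporter; 2,000/well) were exposed to compounds for 24 hr at 37C, 5% CO2, compounds being added 4 hr post-plating.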

SMILES	outcome
CC(=O)Oc1ccccc1C(=O)O	inactive
COc1ccccc1O	inactive
COCCOCCOC	inactive
COCC(C)N (stereo not given)	inactive
NCCNc1cccc2ccccc12	inactive
C/C=C/c1ccc(O)c(OC)c1	inactive
Cc1cccc(Nc2cc(Cl)nc(SCC(=O)O)n2)c1C	inactive
CCCCCCCCCCCCCC(=O)OC(C)C	inactive
COc1cc(C=O)ccc1O	inactive
COc1ccc(C(=O)c2ccccc2)c(O)c1	inactive
C1CNCCN1	inactive
COc1cc(O)c(C(=O)c2ccccc2)cc1S(=O)(=O)O	inactive
COc1ccc(O)cc1	inactive
CC(O)COc1ccccc1 (stereo not given)	inactive
NC(N)=NC(N)=NCCc1ccccc1	inactive
CC1=NN(c2ccccc2)C(=O)C1	inactive
O=c1c(-c2ccc(O)cc2)coc2cc(O)cc(O)c12	inactive
NC(=O)N1c2ccccc2C=Cc2ccccc21	inactive
Cc1cccc(C)c1O	inactive
NC(=O)N/N=C/c1ccc([N+](=O)[O-])o1	inactive
C[C@]12CC[C@@H]3c4ccc(O)cc4C[C@@H](CCCCCCCCCS(=O)CCCC(F)(F)C(F)(F)F)[C@H]3[C@@H]1CC[C@@H]2O (stereo not given in full)	inactive
CC(=O)c1ccc(S(=O)(=O)NC(=O)NC2CCCCC2)cc1	inactive
CN(C)Cc1cc(CN(C)C)c(O)c(CN(C)C)c1	inactive
Cc1ccc(O)c(-n2nc3ccccc3n2)c1	inactive
COC(=O)c1ccc(O)cc1	inactive
c1ccc2[nH]c(-c3cscn3)nc2c1	inactive
O=C1OC(c2ccc(O)cc2)(c2ccc(O)cc2)c2ccccc21	inactive
OCCCc1ccccc1	inactive
NC(=O)OCC(COC(N)=O)c1ccccc1	inactive
COc1cc2c(c(OC)c1OC)-c1ccc(OC)c(=O)cc1[C@@H](NC(C)=O)CC2	inactive

assay: qHTS assay to identify small molecule antagonists of the sonic hedgehog signaling (Shh) pathway (AID 1259369); details: NIH/3T3 Gli1-Luc reporter, Shh antagonist, luminescence 24 h; series mostly up to 92.4 µM; activity change, negative = inhibition: at the top concentration; note: nearly all actives have a fitted effect of over 45% in size; note: potency is the fitted concentration of half-maximal effect
In short: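 Antagonist mode: compound added to 3T3 Gli1-Luc cells followed by conditioned-medium stimulation, 24 h at 37 C, 5% CO2. Inhibition taken as loss of Gli1-driven luciferase luminescence.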

SMILES	Potency	activity change, negative = inhibition
CC(=O)Oc1ccccc1C(=O)O	inactive	–
COc1ccccc1O	inactive	–
COCCOCCOC	–	0% (inactive)
COCC(C)N (stereo not given)	inactive	–
NCCNc1cccc2ccccc12	61.1 µM (active) and 37.6 µM (active) and inactive	–
C/C=C/c1ccc(O)c(OC)c1	inactive	–
Cc1cccc(Nc2cc(Cl)nc(SCC(=O)O)n2)c1C	inactive	–
CCCCCCCCCCCCCC(=O)OC(C)C	inactive	–
COc1cc(C=O)ccc1O	inactive	–
COc1ccc(C(=O)c2ccccc2)c(O)c1	inactive	–
C1CNCCN1	5.61 µM (active) and inactive	–
COc1cc(O)c(C(=O)c2ccccc2)cc1S(=O)(=O)O	inactive	–
COc1ccc(O)cc1	21.7 µM (active)	–
CC(O)COc1ccccc1 (stereo not given)	inactive	–
NC(N)=NC(N)=NCCc1ccccc1	–	-22.1% (inactive)
CC1=NN(c2ccccc2)C(=O)C1	inactive	–
O=c1c(-c2ccc(O)cc2)coc2cc(O)cc(O)c12	10.7 µM (active)	–
NC(=O)N1c2ccccc2C=Cc2ccccc21	inactive	–
Cc1cccc(C)c1O	inactive	–
NC(=O)N/N=C/c1ccc([N+](=O)[O-])o1	inactive and 10.9 µM (active) and 29.8 µM (active)	–
C[C@]12CC[C@@H]3c4ccc(O)cc4C[C@@H](CCCCCCCCCS(=O)CCCC(F)(F)C(F)(F)F)[C@H]3[C@@H]1CC[C@@H]2O (stereo not given in full)	–	-16.6% [at 42.5 µM] (inactive)
CC(=O)c1ccc(S(=O)(=O)NC(=O)NC2CCCCC2)cc1	inactive	–
CN(C)Cc1cc(CN(C)C)c(O)c(CN(C)C)c1	inactive	–
Cc1ccc(O)c(-n2nc3ccccc3n2)c1	60.6 µM (active) and inactive	–
COC(=O)c1ccc(O)cc1	inactive	–
c1ccc2[nH]c(-c3cscn3)nc2c1	inactive	–
O=C1OC(c2ccc(O)cc2)(c2ccc(O)cc2)c2ccccc21	3.83 µM (active) and 38.6 µM (active) and inactive	–
OCCCc1ccccc1	inactive	–
NC(=O)OCC(COC(N)=O)c1ccccc1	inactive	–
COc1cc2c(c(OC)c1OC)-c1ccc(OC)c(=O)cc1[C@@H](NC(C)=O)CC2	1.7 nM (active) and 2.4 nM (active)	–
